Assay outcomes deposited in PubChem by National Center for Advancing Translational Sciences (NCATS).
An excerpt weighted towards active compounds, which were near 3.2% of everything screened.
Pol III holo inh: qHTS Assay for Inhibitors of DNA Polymerase III Holoenzyme System | reconstituted DNA polymerase III holoenzyme replication, biochemical | actives 0.25% (n = 71,000) | AID 603, 2007 | Potency, µM (series often up to 57.1 µM), inactives show at the top dose activity change, negative = inhibition; further: potency means the concentration at half of the fitted maximal effect; on the % scale 0 is the no-effect control and ±100 the full control effect
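Reconstituted *E. coli* holoenzyme (0.35 nM Pol III, 1 nM beta, 154 nM SSB, 2 nM primase) was preincubated with compound for 15 min at RT. Synthesis on 1.4 nM ssM13Gori ran 35 min, then was stopped with PicoGreen/EDTA and read as dsDNA fluorescence.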
Tau fil binding: qHTS Assay for Tau Filament Binding; recombinant tau filaments, thioflavin S fluorescence, 15 h; filaments grown with octadecylsulfate alongside compound; Potency, µM (titrated, usually from 57.1 µM), for inactives: at the top dose activity change, negative = inhibition; actives 2% (n = 71,000);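 further: potency means the concentration at half of the fitted maximal effect; on the % scale 0 is the no-effect control and ±100 the full control effect; actives lower thioflavin S fluorescence by blocking filaments or displacing dye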
Target sequence (P10636 whole entry, looked up): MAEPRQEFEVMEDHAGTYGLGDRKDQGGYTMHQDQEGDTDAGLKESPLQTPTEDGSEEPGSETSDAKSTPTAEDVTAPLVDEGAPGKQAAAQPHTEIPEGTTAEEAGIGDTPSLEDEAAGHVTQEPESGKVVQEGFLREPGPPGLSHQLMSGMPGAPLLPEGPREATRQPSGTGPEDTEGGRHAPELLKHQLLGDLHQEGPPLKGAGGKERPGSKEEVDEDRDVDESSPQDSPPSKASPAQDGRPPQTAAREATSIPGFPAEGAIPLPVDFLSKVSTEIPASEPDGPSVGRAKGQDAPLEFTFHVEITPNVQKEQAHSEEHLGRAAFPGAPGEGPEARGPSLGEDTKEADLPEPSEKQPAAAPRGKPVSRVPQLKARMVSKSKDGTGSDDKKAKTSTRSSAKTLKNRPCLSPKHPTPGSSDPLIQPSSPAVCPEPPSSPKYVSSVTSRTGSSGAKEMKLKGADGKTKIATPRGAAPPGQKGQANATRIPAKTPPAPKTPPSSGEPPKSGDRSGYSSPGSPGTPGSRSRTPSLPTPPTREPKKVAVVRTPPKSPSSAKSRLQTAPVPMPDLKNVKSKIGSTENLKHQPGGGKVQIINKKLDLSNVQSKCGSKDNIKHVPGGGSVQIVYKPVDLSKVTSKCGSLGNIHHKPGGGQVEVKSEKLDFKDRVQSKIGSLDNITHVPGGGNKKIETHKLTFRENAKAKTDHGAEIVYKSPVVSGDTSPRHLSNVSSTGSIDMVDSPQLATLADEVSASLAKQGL
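His-tagged recombinant human tau (exons 2, 3 and 10 included), 1 uM, was induced to fibrillize by 30 uM sodium octadecylsulfate with compound present. After 15 h at 37 C, thioflavine S fluorescence (ex 450, em 510 nm) was read.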
ERK AVP block: qHTS Assay for Inhibitors of the ERK Signaling Pathway using a Homogeneous Screening Assay; actives 0.99% (n = 72,000); HEK293-V1b, vasopressin-stimulated pERK AlphaScreen; Potency, µM (series often up to 57.5 µM), without a hit: at the highest dose activity, negative = inhibition, actives largely listed as inhibitors; further: potency means the concentration at half of the fitted maximal effect; on the % scale 0 is the no-effect control and ±100 the full control effect; nearly all actives have a fitted effect of over 55% in size
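V1b-HEK293 cells; cpd 30 min 37C; 25 nM vasopressin 5 min; lyse 10 min; AlphaScreen beads 5 hr RT. Normalized to DMSO basal and 25 nM vasopressin; AC50 by Hill fit.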
p53ts 32C kill: qHTS Screen for Compounds that Selectively Target Cancer Cells with p53 Mutations: Cytotoxicity of p53ts Cells at the Permissive Temperature | H1299-p53A138V at 32C, ATP luminescence viability, 24 h | Potency, µM (doses to about 46.1 µM), without a hit: at the highest dose activity change, negative = cytotoxicity, hits mostly cytotoxic | AID 924, 2007 | actives 0.93% (n = 130,000);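 further: potency means the concentration at half of the fitted maximal effect; 0% = DMSO and -100% = full killing by reference compound; nearly all actives have a fitted effect of over 55% in size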
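Viability by ATPlite luminescence after 24 h compound treatment (up to 46 uM) at the permissive 32C. Cells are H1299 carrying p53 A138V. Scale runs from DMSO basal to 100 uM tamoxifen as full kill; AC50 from Hill fits.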
TsaE inh: qHTS Assay for Inhibitors of YjeE | Potency, µM | actives 0.05% (n = 71,000) | purified YjeE enzyme, qHTS inhibition assay | tRNA threonylcarbamoyladenosine biosynthesis protein TsaE (Escherichia coli (strain … | AID 605, 2007
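Fluorescence polarization of a BODIPY Texas Red–ADP probe (2 uM) bound to purified YjeE (10 uM) was read after 15 min room-temperature incubation with compounds. Loss of polarization marks inhibitors; ADP serves as titrated control.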
p53ts 39C tox: qHTS Screen for Compounds that Selectively Target Cancer Cells with p53 Mutations: Cytotoxicity of p53ts Cells at the Nonpermissive Temperature; Potency, µM (highest dose often 46.1 µM), without a hit: top-dose activity change, negative = cell killing, actives largely listed as cytotoxic; H1299-p53A138V viability at 39C, ATP luminescence, 24 h; AID 902, 2007; actives 1.5% (n = 130,000); further: potency means the concentration at half of the fitted maximal effect; on the % scale 0 is the no-effect control and ±100 the full control effect; nearly all actives have a fitted effect of over 55% in size
* marks the source's active call; other numbers are inactive results; ! = not confirmed by another sample; [ ] = another dose, or the depositor's remark. The call rests on the fitted dose curve; in most records, active means well fitted curve in the direction sought with a large enough effect; inconclusive means small, poorly fitted or top-dose-only effect, or another doubt; inactive means no such curve, though single readings can be large; an effect the other way counts as inactive or inconclusive.

How did COC(=O)c1cc2oc3ccccc3c2n1CC(=O)Nc1ccc(Cl)cc1F do in these assays?
p53ts 32C kill: -2%; p53ts 39C tox: 10µM*

What do the screens show for `Cc1c(C(=O)OCC2CCCO2)[nH]c2c1C(=O)CC(c1ccc(N(C)C)cc1)C2` (stereo not given)?
Pol III holo inh: 5%; Tau fil binding: 53%; ERK AVP block: 25µM*; p53ts 32C kill: -4%; TsaE inh: inactive; p53ts 39C tox: -2%

What do the screens show for `CCCCNC(=O)c1ccc2c(=O)n(Cc3ccc(OC)cc3)c(=O)[nH]c2c1`?
p53ts 32C kill: -6%; p53ts 39C tox: 21%

What do the screens show for `CCOc1ccc(C(=O)c2cn(CC(=O)Nc3ccc(C)c(Cl)c3)c3ccc(OCC)cc3c2=O)cc1`?
p53ts 32C kill: 0%; p53ts 39C tox: 16%

How did COc1cc(NC(=O)CN2C(=O)C(c3ccc(C)cc3)=NC23CCCCC3)cc(OC)c1 do in these assays?
p53ts 32C kill: 15%; p53ts 39C tox: -21%

What do the screens show for `COc1ccc2oc(=O)cc(CN3CCN(C(=O)c4ccccc4)CC3)c2c1`?
p53ts 32C kill: 9%; p53ts 39C tox: inconclusive

How did O=C1C(Cl)=C(N2CCCCC2)C(=O)N1c1ccccc1 do in these assays?
Pol III holo inh: -2%; Tau fil binding: -4%; ERK AVP block: 3%; p53ts 32C kill: 16%; TsaE inh: inactive; p53ts 39C tox: 0%

How did COc1ccc(NC(=O)/C=C\c2ccc(Cl)cc2)cc1 do in these assays?
Pol III holo inh: -6%; Tau fil binding: -12%; ERK AVP block: inconclusive; p53ts 32C kill: inconclusive; TsaE inh: inactive; p53ts 39C tox: inconclusive

How did CCOC(=O)c1cnc2c(C#N)c(C)nn2c1-c1ccccc1 do in these assays?
Pol III holo inh: -6%; Tau fil binding: 16µM*; ERK AVP block: -3%; p53ts 32C kill: 6%; TsaE inh: inactive; p53ts 39C tox: 10%

How did COc1ccc(CNc2ncnc3ccc(-c4ccc(N(C)C)cc4)cc23)c(OC)c1 do in these assays?
Pol III holo inh: -5%; Tau fil binding: 2.5µM*; ERK AVP block: -12%; p53ts 32C kill: 6%; TsaE inh: inactive; p53ts 39C tox: 8%

How did COc1cc(/C=C(\C#N)c2nc3ccccc3[nH]2)ccc1OCc1cccc(C(F)(F)F)c1 do in these assays?
p53ts 32C kill: 13µM*; p53ts 39C tox: 3.2µM*

How did CCOC(=O)c1ccc(NC(=O)c2ccc(C)c(S(=O)(=O)N3CCOCC3)c2)cc1 do in these assays?
Pol III holo inh: 4%[11.4 µM]; Tau fil binding: 26%[11.4 µM]; ERK AVP block: 3.2µM*; p53ts 32C kill: 16µM*; TsaE inh: inactive; p53ts 39C tox: inconclusive

What do the screens show for `CN(C)S(=O)(=O)c1ccc(NC(=O)c2ccccn2)cc1`?
Pol III holo inh: 0%; Tau fil binding: 1%; ERK AVP block: inconclusive; p53ts 32C kill: 13µM*; TsaE inh: inactive; p53ts 39C tox: 10µM*

What do the screens show for `COc1ccc(C(=O)COC(=O)c2cccc(NC(=O)c3ccc(OC)c(OC)c3)c2)cc1`?
p53ts 32C kill: inconclusive; p53ts 39C tox: 16µM*

What do the screens show for `COc1ccc(-c2cc(C#N)nc(Oc3ccc(Cl)cc3)n2)cc1`?
p53ts 39C tox: 2%

What do the screens show for `CCN(CCNC(=O)C1CCN(Cc2nc(-c3cccc(Cl)c3)oc2C)CC1)c1ccccc1`?
Pol III holo inh: -4%; Tau fil binding: 122%; ERK AVP block: inconclusive; p53ts 32C kill: 13µM*; TsaE inh: inactive; p53ts 39C tox: 16µM*

Results for CCOC(=O)N1CCc2c(sc3c2c(=O)n(Cc2ccccc2)c(=O)n3Cc2cccc(Cl)c2)C1 ?
p53ts 32C kill: -2%; p53ts 39C tox: -1%

Results for C=CCOC(=O)C(C#N)c1nc2ccccc2nc1N1CCCC1 (stereo not given) ?
Pol III holo inh: 4%; Tau fil binding: 16µM*; ERK AVP block: -25%; p53ts 32C kill: 4%; TsaE inh: inactive; p53ts 39C tox: 4%

Results for CCOC(=O)c1sc2nc(-c3ccco3)c3c(c2c1N)CC(C)(C)OC3 ?
Pol III holo inh: -9%; Tau fil binding: 13µM*; ERK AVP block: 10%; p53ts 32C kill: 9%; TsaE inh: inactive; p53ts 39C tox: 5%

Results for Cc1ccccc1C(=O)Nc1cccc(N)c1 ?
Pol III holo inh: -1%; Tau fil binding: -22%; ERK AVP block: -19%; p53ts 32C kill: -1%; TsaE inh: inactive; p53ts 39C tox: 2%

How did O=C(NCCCN1CCN(c2ccc(F)cc2)CC1)c1cc2c(Cl)nc3ccccc3c2s1 do in these assays?
p53ts 32C kill: -7%; p53ts 39C tox: -22%

Results for C=CCn1c(N2CCCCCC2)nc2c1c(=O)[nH]c(=O)n2C ?
Pol III holo inh: -1%; Tau fil binding: 4%; ERK AVP block: 18%; p53ts 32C kill: 10%; TsaE inh: inactive; p53ts 39C tox: 15%

What do the screens show for `CCN1C(=O)[C@@H]2[C@H]3C(=CC[C@@H]2C1=O)C1(OCCCO1)[C@H]1O[C@@H]1[C@H]3O`?
ERK AVP block: 15%[11.5 µM]; p53ts 32C kill: 1%[9.22 µM]; p53ts 39C tox: 2%[9.22 µM]

How did Nc1c(C(=O)c2ccc(F)cc2)oc2ccccc12 do in these assays?
Pol III holo inh: 1%; Tau fil binding: inconclusive; ERK AVP block: -10%; p53ts 32C kill: 5%; TsaE inh: inactive; p53ts 39C tox: 4%

Results for CC(C)OCCCn1c(SCC(=O)Nc2ccc(F)cc2)nc2c(sc3ccccc32)c1=O ?
p53ts 32C kill: 5%; p53ts 39C tox: -9%

What do the screens show for `Cc1cn2c(=O)cc(COC(=O)c3ccc(NC(=O)c4ccc(C(C)(C)C)cc4)cc3)nc2s1`?
p53ts 32C kill: -18%; p53ts 39C tox: -25%

What do the screens show for `C(=N\c1c(-c2ccccc2)nc2n1CCS2)/c1ccccc1`?
Pol III holo inh: 4%; Tau fil binding: inconclusive; ERK AVP block: 20µM*; p53ts 32C kill: 1%; TsaE inh: inactive; p53ts 39C tox: -14%
